These results are taken from PubChem BioAssay (NCI).

Some test systems named below: NCI-H226 lung; NCI-H322M lung; HOP-62 NSCLC; NCI-H460 lung; NCI-H522 lung; A549/ATCC NSCLC; 786-0 renal; COLO 205 colon; DU-145 prostate.
Test in all cases: NCI-60 one-dose screen, 48 h (100 = growth as untreated, 0 = no growth, -100 = all killed)
Common to all, as to settings: 10 µM unless noted

Structures are written as SMILES. About 83,000 compounds went through this panel and 20% of them were active in at least one assay; those are over-represented in the sample as a whole.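 The endpoint reported here, percent growth, reads 100 for growth as untreated, 0 for no net growth and -100 for all cells dead.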 Unmarked numbers belong to inactive results. Calls of active or inactive are those of the source. How the source made its calls: active means growth percent below 10; inactive means the rest.

Take `N#Cc1nc(-c2ccccc2)oc1S(=O)(=O)N1CCN(CCc2ccccn2)CC1`: the growth is 98.1% with NCI-H226 lung; 95.6% in the experiment on NCI-H322M lung; 109% in the experiment on HOP-62 NSCLC; 100% in the experiment with NCI-H460 lung; -66% (active) in the experiment with NCI-H522 lung; 103% with A549/ATCC NSCLC. The values for the growth with 786-0 renal, with COLO 205 colon and with DU-145 prostate were 8.4% (active), 30.1% and 75.4%, respectively.
As to `Cc1ccc(CNS(=O)(=O)/N=C2\NC(=O)NC2=C(Cl)Cl)cc1`, the growth is 79.1% in the experiment on NCI-H226 lung; 99.9% with NCI-H322M lung; 46.2% in the experiment with HOP-62 NSCLC; 75.3% in the experiment on NCI-H460 lung; 36.8% in the experiment with NCI-H522 lung; 99.2% in the experiment on A549/ATCC NSCLC. The growth in the experiment on 786-0 renal is 36.6%; in the experiment with COLO 205 colon it was 113%; in the experiment on DU-145 prostate, 32.6%.
`CC(C)Sc1nc(Nc2ccc(S(N)(=O)=O)cc2)c(C#N)c(-c2ccc(F)cc2)n1`: the growth in the experiment on NCI-H522 lung was 73.5%; in the experiment with COLO 205 colon, 79%; in the experiment on DU-145 prostate it was 25.1%.
Regarding `CCOC(=O)c1c(Nc2ccccc2)nn2c(N)c(C#N)c(-c3ccc(F)cc3)nc12`, the growth in the experiment on NCI-H226 lung is 90.6%; with NCI-H322M lung it was 101%; in the experiment with HOP-62 NSCLC, 91.7%; with NCI-H460 lung it was 86.8%; in the experiment on NCI-H522 lung, 90.5%; with A549/ATCC NSCLC, 96.1%. Further, the growth in the experiment with 786-0 renal was 80.8%; in the experiment on COLO 205 colon, 93.4%; in the experiment with DU-145 prostate, 83.2%.
As for `Cc1sc2nc(NCc3ccccc3Cl)[nH]c(=O)c2c1C`, the growth in the experiment with NCI-H226 lung is 88.5%; in the experiment with NCI-H322M lung, 96.6%; in the experiment on HOP-62 NSCLC it was 93.4%; in the experiment with NCI-H460 lung it was 50.4%; in the experiment on NCI-H522 lung it was 95.3%; in the experiment on A549/ATCC NSCLC, 84%. Further, the values for the growth in the experiment on 786-0 renal, in the experiment on COLO 205 colon and in the experiment on DU-145 prostate were 91%, 113% and 98%, respectively.
In the case of `CC(C)(C)Nc1nc2c(OCCc3ccccc3)cccn2c1-c1cccc(F)c1`, the growth with NCI-H226 lung was -7.74% (active); with NCI-H322M lung it was 20.1%; with HOP-62 NSCLC, -33.2% (active); with NCI-H460 lung it was -11% (active); with NCI-H522 lung, -0.543% (active); in the experiment with A549/ATCC NSCLC, 12.3%. In addition, the growth with 786-0 renal is 5.13% (active); in the experiment with COLO 205 colon, -75% (active); in the experiment with DU-145 prostate, 22.7%.
For `O=C(CSc1nc2sc3c(c2c(=O)n1-c1ccc(Cl)cc1)CCCC3)N/N=C/c1ccc(F)cc1`, the growth was 113% in the experiment with NCI-H226 lung; 104% in the experiment on NCI-H322M lung; 105% in the experiment with HOP-62 NSCLC; 81.4% in the experiment on NCI-H460 lung; 100% with NCI-H522 lung; 88.1% in the experiment with A549/ATCC NSCLC. Further, the growth is 98.9% with 786-0 renal, 117% in the experiment on COLO 205 colon and 82.1% in the experiment with DU-145 prostate.
As to `N/C(=N\c1nc2c(Br)cccc2s1)C(Br)Br`, the growth was 48.9% with NCI-H226 lung; 31.8% with NCI-H322M lung; 39.8% with HOP-62 NSCLC; -20.4% (active) in the experiment with NCI-H460 lung; -75.1% (active) with NCI-H522 lung; 21.8% with A549/ATCC NSCLC. In addition, the growth was -14.3% (active) with 786-0 renal, 1.7% (active) with COLO 205 colon and -21.8% (active) with DU-145 prostate.
As to `Cn1c(SCC(=O)c2cccs2)nc2ccccc2c1=O`, the growth with NCI-H226 lung is 91.9%; with NCI-H322M lung, 102%; in the experiment with HOP-62 NSCLC it was 85.9%; in the experiment on NCI-H460 lung it was 98.7%; in the experiment with NCI-H522 lung, 87.8%; in the experiment on A549/ATCC NSCLC, 99.6%. Also, the growth in the experiment on 786-0 renal is 98.6%; in the experiment with COLO 205 colon, 111%; with DU-145 prostate it was 105%.
Regarding `Cc1cc(=O)oc2cc(OCCCOc3ccc(/C=C/C(=O)Nc4ccc(Cl)cc4)cc3)ccc12`, the growth in the experiment on NCI-H226 lung was 79.5%; in the experiment with NCI-H322M lung it was 83%; in the experiment with HOP-62 NSCLC, 90.2%; in the experiment with NCI-H460 lung, -6.83% (active); in the experiment on NCI-H522 lung, 82.6%; in the experiment on A549/ATCC NSCLC, 28.6%. Besides, the growth is 46.4% in the experiment on 786-0 renal, 68.2% in the experiment on COLO 205 colon and 73.6% in the experiment on DU-145 prostate.
With `O=C(N/N=C/c1ccc([N+](=O)[O-])s1)c1[nH]c2ccc(Br)cc2c1-c1ccccc1`, the growth in the experiment on NCI-H226 lung was 23.7%; in the experiment with NCI-H322M lung, 54.9%; in the experiment with HOP-62 NSCLC, 27.2%; in the experiment with NCI-H460 lung, -26.1% (active); in the experiment on NCI-H522 lung, -44.5% (active); in the experiment with A549/ATCC NSCLC, 14.5%. In addition, the growth in the experiment with 786-0 renal is 9.9% (active); in the experiment on COLO 205 colon, -55.5% (active); in the experiment on DU-145 prostate, 20.4%.
Consider `Cc1cc(C(NC(=O)CCCCCNc2cccc3c2C(=O)N(C2CCC(=O)NC2=O)C3=O)c2cccnc2)c(O)c2ncccc12` (stereo not drawn), for which the growth in the experiment on NCI-H226 lung was 14.2%; in the experiment on NCI-H322M lung it was 3.62% (active); with HOP-62 NSCLC, 10.2%; in the experiment with NCI-H460 lung, 13.6%; in the experiment on NCI-H522 lung it was 23.4%; with A549/ATCC NSCLC it was 28%. The growth in the experiment on 786-0 renal was 9.13% (active); with COLO 205 colon, 2.37% (active); in the experiment with DU-145 prostate it was 34.8%.
Regarding `COc1cccc(N2CCN(c3ncnc4c3[nH]c3ccc(F)cc34)C[C@@H]2C)c1`, the growth is -60.5% (active) in the experiment on NCI-H226 lung; -39.9% (active) with NCI-H322M lung; -54.2% (active) in the experiment with HOP-62 NSCLC; -17.2% (active) in the experiment with NCI-H460 lung; -91.8% (active) with NCI-H522 lung; 2.18% (active) with A549/ATCC NSCLC. The results for the growth with 786-0 renal, in the experiment on COLO 205 colon and in the experiment with DU-145 prostate were -58.5% (active), -88.5% (active) and -67.3% (active), respectively.
For `C#Cc1nc(C2=C(C)C(=O)/C(=N/OC(C)=O)C2)cs1`, the growth with NCI-H226 lung is 107%; in the experiment on NCI-H322M lung, 101%; with HOP-62 NSCLC it was 88.5%; with NCI-H460 lung, 98.5%; in the experiment with NCI-H522 lung, 82.6%; with A549/ATCC NSCLC it was 96.3%. In addition, the growth in the experiment with 786-0 renal is -94.5% (active); in the experiment on COLO 205 colon, 119%; with DU-145 prostate it was 85.7%.
As for `C#Cc1nc(C2=C(C)C(=N\O)/C(=N/O)C2)cs1`, the growth with NCI-H226 lung was 101%; with NCI-H322M lung it was 99.2%; in the experiment with HOP-62 NSCLC, 101%; in the experiment on NCI-H460 lung it was 97%; in the experiment on NCI-H522 lung, 91.8%; in the experiment on A549/ATCC NSCLC it was 95.3%. For the same compound, the results for the growth with 786-0 renal, in the experiment with COLO 205 colon and in the experiment on DU-145 prostate were -90.9% (active), 118% and 92.2%, respectively.
On to `COc1ccc(C(=O)/C=C/c2ccc(OCc3ccc(C)cc3)c(OC)c2)cc1OC`, for which the growth is 59.2% with NCI-H226 lung; 70.4% with NCI-H322M lung; 101% in the experiment on HOP-62 NSCLC; 60.1% in the experiment on NCI-H460 lung; 72.3% with NCI-H522 lung; 63.3% in the experiment with A549/ATCC NSCLC. The growth was 83.7% with 786-0 renal, 95.3% with COLO 205 colon and 70.3% in the experiment on DU-145 prostate.
